Test [1] has as its system MDA-MB-231. Description: cell viability relative to vehicle unstimulated control (fraction); higher = more viable cells. The following applies: pre-treatment time: 18 h then 24 h IFNg/TNF.
Test [2] has as its system MDA-MB-231. Description: kynurenine production, fold change vs DMSO IFNg/TNF control; higher = more kynurenine produced (less inhibition). The following applies: pre-treatment time: 18 h then 24 h IFNg/TNF. In short, it runs like this:
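MDA-MB-231 cells (7 × 10^4/well, 96-well plates, seeded 24 h earlier) were pre-treated 18 h with each natural product in 0.1% DMSO, then stimulated 24 h with IFNγ (1 U/ml) and TNF (6.25 ng/ml) at 37°C. Supernatant kynurenine was read at 492 nm after trichloroacetic acid and p-dimethylaminobenzaldehyde treatment, against 0–100 μM standards. Kynurenine production is the fold change over cytokine-stimulated vehicle wells on the same plate, averaged over duplicate plates in the first screening round.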

± gives the standard deviation of the averaged measurements.
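Wherever cell viability relative to vehicle unstimulated control is given: viability of the cells left after supernatant collection, read with Deep Blue dye added for 4 h, as absorbance at 570 nm minus 600 nm.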

With `CC(C)=CCC[C@](C)(O)[C@H]1CC[C@]2(C)[C@@H]1[C@H](O)C[C@@H]1[C@@]3(C)CC[C@H](O)C(C)(C)[C@@H]3[C@@H](O[C@@H]3O[C@H](CO)[C@@H](O)[C@H](O)[C@H]3O[C@@H]3OC[C@@H](O)[C@H](O)[C@H]3O)C[C@]12C` [Notoginsenoside R2] (compound dose: 10 uM), the cell viability in test [1] was 1.04 ± 0.031. In test [2], the kynurenine production stood at 1.24 ± 0.12.
Regarding `COC(=O)C1=CO[C@@H](O[C@@H]2O[C@H](CO)[C@@H](O)[C@H](O)[C@H]2O)[C@H]2[C@@H]1[C@H](O)C[C@]2(C)O` [Shanzhiside methyl ester] (compound dose: 10 uM), the cell viability in test [1] came out at 1.007 ± 0.0034. Besides, the kynurenine production in test [2] was 0.998 ± 0.16.
As for `C=C(C)[C@@H]1CC[C@]2(C(=O)O)CC[C@]3(C)[C@H](CC[C@@H]4[C@@]5(C)CC[C@H](O[C@@H]6OC[C@H](O)[C@H](O)[C@H]6O[C@@H]6O[C@@H](C)[C@H](O)[C@@H](O)[C@H]6O)[C@@](C)(CO)[C@@H]5CC[C@]43C)[C@@H]12` [Pulchinenoside A] (compound dose: 10 uM), the cell viability in test [1] was found to be 1.04 ± 0.051. The kynurenine production in test [2] amounted to 0.878 ± 0.057.
Consider `C=C1CCC[C@]2(C)C[C@]3(O)OC(=O)C(C)=C3C[C@@H]12` [Atractylenolide III] (compound dose: 10 uM), for which, in test [1], the cell viability worked out at 1.015 ± 0.0091. In addition, the kynurenine production in test [2] is 0.763 ± 0.15.
With `CC1OC2OC3C(OCC(O)C3O)OC(=O)C34CCC(C)(C)CC3C3=CCC5C6(C)CC(O)C(OC7OC(CO)C(O)C(O)C7OC7OCC(OC(=O)CC(C)(O)CC(=O)OC1C(OC1OCC(O)C(O)C1O)C2O)C(O)C7O)C(C)(CO)C6CCC5(C)C3(C)CC4O` (stereo not given) [Tubeimoside II] (compound dose: 10 uM), the cell viability in test [1] came out at 0.387 ± 0.0057. The kynurenine production in test [2] was found to be 0.21 ± 0.0034.
As to `C=C(C=O)[C@H]1CC[C@H](C)[C@H]1C=O` [dolichodial] (compound dose: 10 uM), in test [1], the cell viability is 1 ± 0.032. The kynurenine production in test [2] is 0.897 ± 0.018.
Regarding `C=C[C@H]1[C@H](O[C@@H]2O[C@H](CO)[C@@H](O)[C@H](O)[C@H]2O)OC=C2C(=O)OCC[C@]21O` [Swertiamarin] (compound dose: 10 uM), the cell viability in test [1] worked out at 0.9564 ± 0.0069. The kynurenine production in test [2] is 0.912 ± 0.14.
Turning to `CC(=O)OC(C)(C)CCC(=O)[C@](C)(O)[C@H]1[C@H](O)C[C@@]2(C)[C@@H]3CC=C4[C@@H](C[C@H](O)[C@@H](O)C4(C)C)[C@]3(C)C(=O)C[C@]12C` [Cucurbitacin IIa] (compound dose: 10 uM), the cell viability in test [1] worked out at 0.939 ± 0.036. For the same molecule, the kynurenine production in test [2] was 0.778 ± 0.07.
For `C=C(C)[C@H]1CC=C(C)CC1` [(r)-(+)-limonene] (compound dose: 10 uM), in that order: 0.986 ± 0.032 and 0.907 ± 0.04.
As to `O=c1ccoc2cc(O)cc(O)c12` [5.7-dihydroxychromone] (compound dose: 10 uM), the cell viability in test [1] was found to be 0.9229 ± 0.0012. Besides, the kynurenine production in test [2] came out at 0.868 ± 0.023.
With `CC(=O)O[C@]12CCC(C)=CC[C@]13CC[C@H]2[C@@](C)(/C=C/C=C(\C)C(=O)O)OC3=O` [Pseudolaric Acid  A] (compound dose: 10 uM), the cell viability in test [1] was 0.834 ± 0.11. Moreover, the kynurenine production in test [2] was determined as 0.449 ± 0.12.
For the molecule `C[C@H]1O[C@@H](O[C@H]2CC[C@@]3(C)[C@@H](CC[C@]4(C)[C@@H]3C=CC3=C5CC(C)(C)CC[C@]5(CO)[C@H](O)C[C@]34C)[C@]2(C)CO)[C@H](O)[C@@H](O[C@@H]2O[C@H](CO)[C@@H](O)[C@H](O)[C@H]2O)[C@H]1O` [Saikosaponin B2] (compound dose: 10 uM), the cell viability in test [1] was determined as 1.047 ± 0.0068. For the same molecule, the kynurenine production in test [2] is 0.739 ± 0.04.
On to `CC(C)=CCCC1(C)CCC2(C)C3CCC4(C)C(C)C(=O)CCC4C3(C)CCC2(C)C1` (stereo not given) [Shionone] (compound dose: 10 uM), for which, in test [1], the cell viability stood at 1.02 ± 0.0034. The kynurenine production in test [2] is 0.776 ± 0.11.
Regarding `C[C@@H]1O[C@@H](O[C@H]2[C@H](OC(=O)[C@]34CCC(C)(C)C[C@H]3C3=CC[C@@H]5[C@@]6(C)C[C@H](O)[C@H](O[C@@H]7O[C@H](CO)[C@@H](O)[C@H](O[C@@H]8O[C@H](CO)[C@@H](O)[C@H](O)[C@H]8O)[C@H]7O)C(CO)(CO)[C@@H]6CC[C@@]5(C)[C@]3(C)C[C@H]4O)OC[C@H](O)[C@@H]2O)[C@H](O)[C@H](O)[C@H]1O[C@@H]1OC[C@@H](O)[C@H](O[C@@H]2OC[C@](O)(CO)[C@H]2O)[C@H]1O` [Platycodin D2] (compound dose: 10 uM), the cell viability in test [1] was 0.7561 ± 0.0061. For the same molecule, in test [2], the kynurenine production turned out to be 0.301 ± 0.043.
For `CCCCCCCCCC(=O)O[C@@H]1[C@@H](C)[C@@]2(O)[C@@H](C=C(COC(=O)Cc3ccc(O)c(OC)c3)C[C@]3(O)C(=O)C(C)=C[C@@H]23)[C@@H]2C(C)(C)[C@]12OC(=O)CCCCCCCCC` [Phorbol 12,13-didecanoate 20-homovanillate] (compound dose: 10 uM), the cell viability in test [1] was 1 ± 0.024. In addition, in test [2], the kynurenine production worked out at 0.74 ± 0.024.

For the origin of these results see the supplement of paper PMC13094657.
